Screening results (PubChem)
ssDAF-12 act – activators of S. stercoralis DAF-12 nuclear receptor. HEK293 ssDAF-12/GRIP1 lit1-tk-luc reporter, luminescence; % of 3 µM dafachronic acid response. activation, % at 6.8 µM. hit rate 1% among 370,000. AID 652126;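 active = activation above the mean over all tested compounds plus 3 SD, cut at about 0.9% in these data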
hgDAF-12 ag – agonists of H. glycines DAF-12 nuclear receptor; activation, % at 6.8 µM; HEK293 GAL4-hgDAF12 UAS-luciferase reporter, agonist luminescence; normalized to butyrate control; hit rate 1.8% among 370,000; AID 687014;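 active = activation above a cutoff set at the mean of all screened compounds plus 3 SD, cut at about 10% in these data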
DAX1 inh-1 – inhibits human nuclear receptor DAX1; HEK293 Gal4-DAX1 luciferase reporter, luminescence; inhibition, % at 6.75 µM; hit rate 0.99% among 340,000; AID 504766;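 active = inhibition above the mean over all tested compounds plus 3 SD, cut at about 4.2% in these data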;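 note: inhibition shows as a rise in luminescence from relieved DAX1 repression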
Target sequence (P51843 207-470 limits assumed): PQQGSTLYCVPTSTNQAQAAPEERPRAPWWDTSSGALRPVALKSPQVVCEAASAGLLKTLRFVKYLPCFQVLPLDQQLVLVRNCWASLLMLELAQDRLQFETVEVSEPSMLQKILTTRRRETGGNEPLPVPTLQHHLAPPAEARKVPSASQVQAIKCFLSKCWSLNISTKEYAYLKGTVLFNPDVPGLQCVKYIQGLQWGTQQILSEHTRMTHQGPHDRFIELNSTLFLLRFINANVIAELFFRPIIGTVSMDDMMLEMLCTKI
DAX1 inh-2 – blocks DAX1 repression of SF-1 activated StAR promoter; hit rate 1.1% among 370,000; inhibition, % at 6.8 µM; HEK293T StAR-luciferase reporter, SF-1/DAX-1 repression relief;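 active = inhibition above the mean over all tested compounds plus 3 SD, cut at about 3.6% in these data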;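 note: higher inhibition means more luminescence from relief of DAX-1 repression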
hcDAF-12 act – activators of H. contortus DAF-12 nuclear receptor | HEK293 hcDAF-12 lit1-tk-luc reporter, luminescence; 0% DMSO, 100% Δ7-dafachronic acid | activation, % at 6.8 µM | hit rate 1.4% among 370,000;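 active = activation above the mean of all tested compounds plus 3 SD, cut at about 5.5% in these data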
AHR act – activators of human aryl hydrocarbon receptor; P35869; AHR-responsive luciferase reporter cells, luminescence; activation, % at 5 µM; hit rate 2.5% among 320,000; AID 2796; in the data active = activation above about 47%
DAX1 inh confirm – confirmation of human DAX1 (NR0B1) inhibitors; shares compounds with DAX1 inh-2; hit rate 87% among 2,400; HEK293T StAR-promoter luciferase reporter, SF-1/DAX-1 repression; AID 652134; inhibition, % at 6.8 µM;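 active = inhibition above the average of every tested compound plus 3 SD, cut at about 3.8% in these data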;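 note: active compounds raise luminescence by relieving repression of the StAR reporter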
SF1 AF2mut Luc – nonselective inhibitor or artifact in SF-1 mutant DAX1 counter-screen. shares compounds with DAX1 inh-2. hit rate 78% among 2,400. inhibition, % at 6.8 µM. HEK293 StAR-luciferase, SF-1 AF2 mutant, luminescence;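 active = inhibition above the mean of all tested compounds plus 3 SD, cut at about 3% in these data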
LXRb hcDAF ctr – counter-screen for hcDAF-12 agonists: agonists of human LXR-beta; activation, % at 6.8 µM; HEK293 Gal4-LXR tk-luc reporter, luminescence, 24 h; normalized: DMSO 0%, positive control 100%; 3,400 tested, under 10 active; shares compounds with hcDAF-12 act;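 active = mean percent activation of the reporter above a cutoff set as the average over tested compounds plus their standard deviation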
Target sequence (P55055 whole entry, looked up, the tested form may be a part): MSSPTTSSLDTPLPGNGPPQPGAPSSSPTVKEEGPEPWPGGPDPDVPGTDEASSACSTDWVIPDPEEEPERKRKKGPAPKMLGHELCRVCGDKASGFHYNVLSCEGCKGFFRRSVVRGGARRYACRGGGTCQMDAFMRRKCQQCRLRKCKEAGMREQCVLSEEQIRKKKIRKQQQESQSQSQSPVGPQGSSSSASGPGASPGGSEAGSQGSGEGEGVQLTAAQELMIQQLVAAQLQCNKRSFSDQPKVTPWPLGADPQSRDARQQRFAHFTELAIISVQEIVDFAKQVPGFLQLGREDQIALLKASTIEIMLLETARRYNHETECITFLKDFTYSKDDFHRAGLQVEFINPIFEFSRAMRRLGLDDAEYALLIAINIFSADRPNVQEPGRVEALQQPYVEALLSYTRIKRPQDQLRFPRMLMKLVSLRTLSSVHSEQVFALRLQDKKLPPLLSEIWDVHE
hcDAF12 ag – hcDAF-12 agonism, confirmation assay | activation, % at 6.8 µM | AID 743032 | shares compounds with hcDAF-12 act | HEK293 hcDAF-12 lit1-tk-luc reporter, luminescence; % of Δ7-dafachronic acid response | hit rate 61% among 3,400;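 active = mean activation across triplicate tests above the threshold derived from the earlier primary screen, cut at about 5.5% in these data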
hgDAF12 ag – confirmation of H. glycines DAF-12 agonists | shares compounds with hgDAF-12 ag | HEK293 GAL4-hgDAF12 luciferase reporter, agonist mode; percent of butyrate response | activation, % at 6.8 µM | hit rate 80% among 3,300 | AID 743050;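 active = mean activation over triplicate wells above the hit cutoff derived from the earlier primary screen, cut at about 11% in these data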
LXR ag 2 – counter-screen for DAF-12 agonists: agonists of human LXR-beta | shares compounds with hgDAF-12 ag | HEK293 Gal4-LXR luciferase reporter, 24 h | activation, % at 6.8 µM | 3,300 tested, under 10 active;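 active = mean activation of the triplicate above a set limit carried over from the primary screen, none filed active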
Hits are given with their value; – = inactive; · = no result given; + = active, no number. This is a sample that favours compounds with a hit; in the whole collection about 5.7% have one here.

SMILES | ssDAF-12 act | hgDAF-12 ag | DAX1 inh-1 | DAX1 inh-2 | hcDAF-12 act | AHR act | DAX1 inh confirm | SF1 AF2mut Luc | LXRb hcDAF ctr | hcDAF12 ag | hgDAF12 ag | LXR ag 2
CC(=O)Oc1ccc2c(=O)c(-c3nc4ccccc4s3)coc2c1 | – | 13 | – | 5.7 | 6.7 | – | 5.7 | – | – | 9.0 | – | –
Cc1cc(S(=O)(=O)/N=C(\N)c2ccc(C(N)=O)cc2)cc(C)c1F | – | – | – | – | – | – | · | · | · | · | · | ·
c1ccc(Cc2c(C3CCCCC3)nc3c4ccccc4ccn23)cc1 | 2.1 | 18 | · | 6.1 | 11 | · | 6.1 | 4.0 | – | 8.0 | 20 | –
OC1(c2ccc(Cl)c(Cl)c2)C[n+]2ccccc2N1Cc1ccccc1 (stereo not drawn) | – | – | – | – | – | – | · | · | · | · | · | ·
CC(=NNC(=O)c1cccs1)c1ccc2c(c1)OCCO2 | – | 17 | – | 7.2 | – | – | 7.8 | 2.9 | · | · | 13 | –
O=C(CCCCCCC(=O)Nc1ccccc1)NO | 2.0 | 41 | 13 | 33 | 12 | – | + | – | – | 7.0 | 41 | –
CCCc1ccc(OCc2ccc(C(=O)N/N=C/c3cccnc3)o2)cc1 | – | 14 | – | 5.9 | – | · | 6.9 | 4.3 | · | · | 17 | –
CC(C)(C)c1ccc(-c2nnc(N)s2)cc1 | – | 17 | – | 5.0 | – | 63 | 11 | 7.0 | · | · | 12 | –
COc1ccc2cc3cc(C(=O)N4CCCC(C)C4)oc3nc2c1 (stereo not drawn) | – | 14 | – | 7.4 | – | – | 12 | 8.9 | · | · | 16 | –
COc1ccc(-c2nc(-c3ccc(Br)o3)no2)cc1 | 1.3 | 17 | – | 7.3 | – | – | 14 | 3.5 | · | · | 16 | –
COc1ccc2c(c1)CCC/C2=N\NC(=O)c1ccoc1C | 1.2 | 25 | – | 4.6 | 7.6 | – | 5.0 | – | – | – | – | –
Cn1nnnc1SCC(=O)Nc1ccc2c(c1)OCCO2 | – | 15 | – | 6.5 | – | – | 8.2 | – | · | · | 14 | –
O=C(Nc1cccc(NC(=O)c2ccc(Cl)cc2)n1)c1ccc(Cl)cc1 | – | – | – | – | – | – | · | · | · | · | · | ·
CN(CCCN1CCOCC1)Cc1cn(C)nc1-c1ccccc1F | – | – | – | – | – | – | · | · | · | · | · | ·
COc1ccccc1C(=O)O/N=C(\N)c1ccc(Cl)cc1 | 1.4 | 18 | – | 5.0 | 9.2 | 69 | – | – | – | 6.3 | 14 | –
Cn1nnnc1NN=Cc1ccccc1 | – | – | – | – | – | · | · | · | · | · | · | ·
Cc1ccc(C)n1-c1nccc(-c2cccs2)n1 | – | – | – | – | – | – | · | · | · | · | · | ·
CN(C)c1ccc(-c2csc(C(O)c3ccccc3)n2)cc1 (stereo not drawn) | – | 14 | · | 6.4 | – | · | 9.5 | 8.6 | · | · | 19 | –
COC(=O)/C(=C\c1ccc(O)cc1)c1nc2ccccc2[nH]1 | – | – | – | – | – | – | · | · | · | · | · | ·
COc1ccc(CN=C2Nc3ccccc3CS2)cc1 | 1.2 | 14 | – | 4.7 | – | – | 11 | 7.2 | · | · | 17 | –
O=C(CCCC(=O)n1cnc2ccccc21)n1cnc2ccccc21 | – | – | – | – | – | – | · | · | · | · | · | ·
O=C(Nc1ccc(F)cc1)OCCCN1C(=O)CCC12CCCCC2 | – | – | · | – | – | · | · | · | · | · | · | ·
CCCc1nc2c3ccccc3ccn2c1Cc1ccc(C)cc1 | 2.3 | 18 | · | 6.0 | 12 | · | 8.0 | 4.3 | – | 13 | 11 | –
O=C(Nc1ncc(Cc2cccc([N+](=O)[O-])c2)s1)c1ccco1 | – | – | – | – | – | – | · | · | · | · | · | ·
c1ccc(Nc2ccc3c4c(cccc24)CC3)cc1 | – | – | – | – | – | – | · | · | · | · | · | ·
SMILES | ssDAF-12 act | hgDAF-12 ag | DAX1 inh-1 | DAX1 inh-2 | hcDAF-12 act | AHR act | DAX1 inh confirm | SF1 AF2mut Luc | LXRb hcDAF ctr | hcDAF12 ag | hgDAF12 ag | LXR ag 2
Cn1c(=O)c(=O)n(C)c2cc(S(=O)(=O)N3CCN(Cc4ccc5c(c4)OCO5)CC3)ccc21 | – | – | · | – | – | · | · | · | · | · | · | ·
Nc1nn(-c2cccc(F)n2)cc1-c1ccccc1 | 1.1 | 17 | – | 4.6 | 11 | · | 12 | 3.7 | – | 9.3 | 19 | –
COc1cccc(C(=O)NCCN2C(=O)C3C4C=CC(C4)C3C2=O)c1 (stereo not drawn) | – | – | · | – | – | · | · | · | · | · | · | ·
COC(=O)[C@H]1C[C@@H](c2ccccc2)[C@H](C)C1(C)C | – | – | – | – | – | – | · | · | · | · | · | ·
O=C(Nc1ccc2c(c1)CCC2)c1ccccc1Br | – | 18 | 7.6 | 6.8 | 7.2 | – | 14 | 6.6 | – | – | 17 | –
c1ccc(N=NC2=NN(c3ccccc3)CS2)cc1 | 1.7 | 16 | – | 6.5 | 16 | · | 7.0 | 3.4 | – | 8.3 | 12 | –
Cc1ccc(/C=C/c2nc3ccccc3c(=O)[nH]2)cc1 | 1.5 | 16 | – | 5.8 | 8.7 | – | 14 | 4.2 | – | 9.4 | 18 | –
CC1CCCCC1NC(=O)C1CCC(CNS(=O)(=O)c2ccc3c(c2)C(C)(C)C(=O)N3C)CC1 (stereo not drawn) | – | – | · | – | – | · | · | · | · | · | · | ·
CC(=O)N(C)c1ccc(N=Nc2c(C)[nH]n(C(N)=S)c2=O)cc1 | – | 16 | – | 4.8 | 6.5 | – | 12 | 5.3 | · | · | 17 | –
CCOc1ccc(-c2c(C(=O)N/N=C(\C)c3ccncc3)nnn2-c2nonc2N)cc1 | – | – | – | – | – | – | · | · | · | · | · | ·
CCc1ccc(NC(=O)NC2CCCCCCC2)cc1 | – | 17 | – | 7.9 | – | · | 10 | 5.4 | · | · | 18 | –
Cc1ccc(OCc2nc(-c3ccccn3)no2)cc1 | 0.9 | 18 | – | 5.1 | 8.9 | – | 16 | 7.2 | – | – | 15 | –
OC(c1ccccc1)c1nc(-c2cc3ccccc3o2)cs1 (stereo not drawn) | – | 17 | · | 6.9 | – | · | 11 | 6.4 | · | · | 15 | –
O=C(O)c1[nH]c2ccccc2c1NS(=O)(=O)c1ccc(F)cc1 | – | – | – | – | – | – | · | · | · | · | · | ·
